Measured values taken from PubChem BioAssay AID1159580 (chemical genetic matrix, 2015).
About 2,000 (36%) of roughly 5,500 compounds were called active. About 18% were inconclusive and are not listed. Rule as the data show it: active = normalized growth mostly below about 0.91 (no sharp cut-off); inconclusive = no clear call, values can overlap the other calls; inactive = mostly above about 0.92. This is one part of the list.

Assay: chemical genetic growth profiling, strain panel (AID 1159580);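 also: tested at 20 µM; growth read once vehicle control cultures reached saturation at 30 °C; 1 = growth at the plate median or of vehicle wells; lower values mean less growth of the strain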
Settings: growth OD
[1] = S. cerevisiae deletion strains, locus YAL013W, strain DEP1, active compounds read low
[2] = S. cerevisiae deletion strains, locus YBR229C, strain ROT2, active compounds read low
[3] = S. cerevisiae deletion strains, locus YDL101C, strain DUN1, active compounds read low
[4] = S. cerevisiae deletion strains, locus YDL134C, strain PPH21, active compounds read low
[5] = S. cerevisiae deletion strains, locus YDR150W, strain NUM1, active compounds read low
[6] = S. cerevisiae deletion strains, locus YEL061C, strain CIN8, active compounds read low
[7] = S. cerevisiae deletion strains, locus YHR030C, strain SLT2, active compounds read low
[8] = S. cerevisiae deletion strains, locus YJR043C, strain POL32, active compounds read low
[9] = S. cerevisiae deletion strains, locus YJR075W, strain HOC1, active compounds read low
[10] = S. cerevisiae deletion strains, locus YLR039C, strain RIC1, active compounds read low
[11] = S. cerevisiae deletion strains, locus YLR262C, strain YPT6, active compounds read low
[12] = S. cerevisiae deletion strains, locus YNL322C, strain KRE1, active compounds read low
[13] = S. cerevisiae deletion strains, locus YPL055C, strain LGE1, active compounds read low

Measured: normalized growth

CC(=O)OC1CC(O)C(C)(C)C2CC(=O)C3(C)C(CCC4(C)C(c5ccoc5)OC(=O)C5OC543)C12C (stereo not drawn)
inactive: [1] 0.996 | S. cerevisiae deletion strains, locus YBR021W, strain FUR4, active compounds read low 0.947 | [2] 0.994 | S. cerevisiae deletion strains, locus YCL029C, strain bik1, active compounds read low 0.987 | S. cerevisiae deletion strains, locus YDL035C, strain GPR1, active compounds read low 0.988 | S. cerevisiae deletion strains, locus YDL074C, strain BRE1, active compounds read low 0.945 | [3] 0.992 | [4] 1.02 | S. cerevisiae deletion strains, locus YDL185W, strain tfp1, active compounds read low 0.995 | S. cerevisiae deletion strains, locus YDL192W, strain arf1, active compounds read low 0.971 | S. cerevisiae deletion strains, locus YDR101C, strain arx1, active compounds read low 0.974 | [5] 1.01 | S. cerevisiae deletion strains, locus YDR162C, strain NBP2, active compounds read low 1.01 | S. cerevisiae deletion strains, locus YDR318W, strain mcm21, active compounds read low 1.01 | S. cerevisiae deletion strains, locus YDR388W, active compounds read low 0.998 | S. cerevisiae deletion strains, locus YDR502C, strain sam2, active compounds read low 0.991 | [6] 1 | S. cerevisiae deletion strains, locus YER110C, active compounds read low 0.985 | S. cerevisiae deletion strains, locus YER155C, strain BEM2, active compounds read low 0.992 | S. cerevisiae deletion strains, locus YER167W, strain BCK2, active compounds read low 0.996 | S. cerevisiae deletion strains, locus YGL078C, strain dbp3, active compounds read low 0.968 | S. cerevisiae deletion strains, locus YGL086W, strain mad1, active compounds read low 0.978 | S. cerevisiae deletion strains, locus YGL248W, strain PDE1, active compounds read low 1.01 | S. cerevisiae deletion strains, locus YGR135W, strain pre9, active compounds read low 1.02 | S. cerevisiae deletion strains, locus YGR229C, strain SMI1, active compounds read low 0.998 | S. cerevisiae deletion strains, locus YGR252W, strain gcn5, active compounds read low 1.04 | [7] 0.995 | S. cerevisiae deletion strains, locus YHR079C, strain IRE1 (second series), active compounds read low 0.988 | S. cerevisiae deletion strains, locus YHR094C, strain hxt1, active compounds read low 0.989 | S. cerevisiae deletion strains, locus YHR129C, strain ARP1, active compounds read low 0.99 | S. cerevisiae deletion strains, locus YHR200W, strain rpn10, active compounds read low 1.01 | S. cerevisiae deletion strains, locus YIL066C, strain RNR3, active compounds read low 1.01 | S. cerevisiae deletion strains, locus YIL073C, strain SPO22, active compounds read low 1.06 | S. cerevisiae deletion strains, locus YIL125W, strain kgd1, active compounds read low 0.997 | S. cerevisiae deletion strains, locus YIR030C, strain dcg1, active compounds read low 0.992 | S. cerevisiae deletion strains, locus YJL095W, strain BCK1, active compounds read low 1.03 | S. cerevisiae deletion strains, locus YJL134W, strain LCB3, active compounds read low 0.988 | S. cerevisiae deletion strains, locus YJL168C, strain set2, active compounds read low 0.995 | S. cerevisiae deletion strains, locus YJL187C, strain SWE1 (second series), active compounds read low 0.996 | [8] 0.989 | [9] 1.01 | S. cerevisiae deletion strains, locus YKL009W, strain mrt4, active compounds read low 0.931 | S. cerevisiae deletion strains, locus YKL068W, active compounds read low 0.996 | S. cerevisiae deletion strains, locus YKL085W, strain MDH1 (second series), active compounds read low 0.999 | S. cerevisiae deletion strains, locus YKL085W, strain MDH1, active compounds read low 0.999 | S. cerevisiae deletion strains, locus YKR001C, strain vps1, active compounds read low 1 | [10] 0.995 | S. cerevisiae deletion strains, locus YLR058C, strain SHM2, active compounds read low 1 | S. cerevisiae deletion strains, locus YLR102C, strain apc9, active compounds read low 0.996 | [11] 1.02 | S. cerevisiae deletion strains, locus YLR268W, strain sec22, active compounds read low 0.96 | S. cerevisiae deletion strains, locus YLR330W, strain CHS5, active compounds read low 1.01 | S. cerevisiae deletion strains, locus YLR342W, strain FKS1 (second series), active compounds read low 1.01 | S. cerevisiae deletion strains, locus YLR371W, strain rom2, active compounds read low 0.99 | S. cerevisiae deletion strains, locus YLR418C, strain cdc73, active compounds read low 0.999 | S. cerevisiae deletion strains, locus YML016C, strain PPZ1, active compounds read low 0.985 | S. cerevisiae deletion strains, locus YML032C, strain rad52, active compounds read low 1.03 | S. cerevisiae deletion strains, locus YML124C, strain tub3, active compounds read low 1 | S. cerevisiae deletion strains, locus YMR078C, strain ctf18, active compounds read low 0.988 | S. cerevisiae deletion strains, locus YMR223W, strain ubp8, active compounds read low 1.01 | S. cerevisiae deletion strains, locus YMR307W, strain GAS1, active compounds read low 0.971 | S. cerevisiae deletion strains, locus YNL067W, strain RPL9B, active compounds read low 1.01 | S. cerevisiae deletion strains, locus YNL233W, strain BNI4, active compounds read low 0.987 | S. cerevisiae deletion strains, locus YNL250W, strain rad50, active compounds read low 0.989 | S. cerevisiae deletion strains, locus YNL271C, strain bni1, active compounds read low 0.983 | S. cerevisiae deletion strains, locus YNL298W, strain CLA4, active compounds read low 0.968 | S. cerevisiae deletion strains, locus YNL307C, strain MCK1, active compounds read low 0.98 | [12] 0.999 | S. cerevisiae deletion strains, locus YNR052C, strain pop2, active compounds read low 0.996 | S. cerevisiae deletion strains, locus YOL006C, strain TOP1, active compounds read low 0.972 | S. cerevisiae deletion strains, locus YOL012C, strain htz1 0.734 | S. cerevisiae deletion strains, locus YOL147C, strain pex11, active compounds read low 0.989 | S. cerevisiae deletion strains, locus YOR061W, strain CKA2, active compounds read low 0.991 | S. cerevisiae deletion strains, locus YOR069W, strain VPS5, active compounds read low 0.985 | S. cerevisiae deletion strains, locus YOR136W, strain idh2, active compounds read low 0.966 | S. cerevisiae deletion strains, locus YOR144C, strain elg1, active compounds read low 0.996 | S. cerevisiae deletion strains, locus YOR184W, strain ser1, active compounds read low 0.982 | S. cerevisiae deletion strains, locus YOR316C, strain cot1, active compounds read low 0.992 | [13] 0.999 | S. cerevisiae deletion strains, locus YPR119W, strain clb2, active compounds read low 0.992 | S. cerevisiae deletion strains, locus YPR141C, strain kar3, active compounds read low 0.987 | S. cerevisiae deletion strains, locus YPR163C, strain tif3, active compounds read low 1 | S. cerevisiae deletion strains, locus YPR167C, strain met16, active compounds read low 0.985 | S. cerevisiae deletion strains, strain wtn01, active compounds read low 0.958 | S. cerevisiae strains, strain wild type, active compounds read low 1

Cc1c(C)c(C)c(CSc2nc3ccccc3[nH]2)c(C)c1C
inactive: [1] 1.01 | [2] 1.02 | S. cerevisiae deletion strains, locus YCL061C, strain MRC1, active compounds read low 1.04 | [3] 1.03 | [4] 1.02 | [5] 1.02 | [6] 1.03 | S. cerevisiae deletion strains, locus YGR078C, strain PAC10, active compounds read low 1.03 | [7] 1.08 | S. cerevisiae deletion strains, locus YHR087W, strain rtc3, active compounds read low 1.04 | S. cerevisiae deletion strains, locus YJL187C, strain SWE1, active compounds read low 1.01 | [8] 1.04 | [9] 1.07 | S. cerevisiae deletion strains, locus YKL190W, strain CNB1, active compounds read low 1.03 | [10] 1.02 | S. cerevisiae deletion strains, locus YLR058C, strain SHM2 (second series), active compounds read low 1.06 | S. cerevisiae deletion strains, locus YLR085C, strain ARP6, active compounds read low 1.01 | [11] 1.03 | S. cerevisiae deletion strains, locus YML094W, strain GIM5, active compounds read low 1.03 | S. cerevisiae deletion strains, locus YMR219W, strain ESC1, active compounds read low 1.01 | S. cerevisiae deletion strains, locus YMR263W, strain SAP30, active compounds read low 1.03 | S. cerevisiae deletion strains, locus YNL153C, strain GIM3, active compounds read low 1.05 | S. cerevisiae deletion strains, locus YNL298W, strain CLA4 (second series), active compounds read low 1.05 | [12] 1.02 | S. cerevisiae deletion strains, locus YNR030W, strain Alg12, active compounds read low 1.03 | [13] 1.08 | S. cerevisiae deletion strains, locus YPL241C, strain CIN2, active compounds read low 1.03 | S. cerevisiae deletion strains, locus YPR135W, strain CTF4, active compounds read low 1.26
